Activity calls are given as the source filed them.
Columns and labels:
[1] = tested on: Human papillomavirus type 1a protein E7 (residues 44-93); experiment: small molecules binding HPV E7 44-93 – biochemical, small-molecule microarray, residues 44-93, 635 nm fluorescence, primary screen (AID 1108); details: fluorescence 635 nm, higher = more signal;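 also: E7 fragment applied at 1 µg/mL in TBST for 1 h at 4 C; score combines spot fluorescence with its signal to noise ratio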
[2] = hepatitis C replication reporter changes, two-sided – Huh7 cells, luciferase reporter, HCV replication inhibitor project, primary screen (AID 1109); details: Huh7 HCV replicon luciferase reporter, 48 h; higher = more signal;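 also: huh7 hepatoma cells harbouring a luciferase neomycin HCV replicon reporter; luciferase luminescence as measure of HCV replicon replication; test concentration not given here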
[3] = target: Left-right determination factor 2 (Homo sapiens) (UniProt O00292); experiment: small molecules binding LEFTY2 protein – biochemical, small-molecule microarray, 635 nm fluorescence scan, primary screen (AID 1110); details: higher = more signal
Sequence of Left-right determination factor 2 (Homo sapiens) (O00292 whole entry, looked up): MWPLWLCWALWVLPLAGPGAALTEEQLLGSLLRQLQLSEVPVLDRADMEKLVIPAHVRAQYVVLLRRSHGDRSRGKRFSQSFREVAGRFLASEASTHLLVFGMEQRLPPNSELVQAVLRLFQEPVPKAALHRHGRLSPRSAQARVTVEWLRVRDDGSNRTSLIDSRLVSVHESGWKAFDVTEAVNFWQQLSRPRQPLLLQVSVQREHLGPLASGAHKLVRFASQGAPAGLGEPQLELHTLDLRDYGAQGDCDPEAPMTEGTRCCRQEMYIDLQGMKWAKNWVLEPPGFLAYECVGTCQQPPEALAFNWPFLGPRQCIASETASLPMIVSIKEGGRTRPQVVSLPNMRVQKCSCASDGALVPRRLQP

[4] = target: Calmodulin-1 (Homo sapiens) (UniProt P0DP23); experiment: small molecules binding calmodulin-1 with EGTA – biochemical, small-molecule microarray, Cy5-labelled CALM1, profiling panel (AID 1111); details: Cy5-CALM1 binding fluorescence, higher = more signal;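 also: labelled calmodulin applied in Tris saline Tween buffer holding calcium plus EGTA and DTT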
[5] = target: Calmodulin-1 (Homo sapiens) (UniProt P0DP23); experiment: small molecules binding Ca-loaded calmodulin-1 – biochemical, small-molecule microarray, Cy5-labelled CALM1, plus calcium, artefact control for SMM control-protein annotation, profiling panel (AID 1112); details: Cy5-CALM1 binding fluorescence, higher = more signal;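 also: score merges spot fluorescence with signal to noise from triplicate slides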
[6] = probe aWnt5a binding to arrayed compounds – biochemical, biotinylated probe, 635/667 nm fluorescence, primary screen (AID 1113); details: small-molecule microarray, higher = more signal;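 also: score merges 667 nm fluorescence intensity with signal-to-noise per printed feature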
[7] = probe aShh binding to arrayed compounds – biochemical, biotinylated probe, 635/667 nm fluorescence, primary screen (AID 1114); details: small-molecule microarray, higher = more signal;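 also: probe is biotin-labelled aShh protein from a stem cell growth factor screen; measures binding of labelled protein to compounds printed on the slide; score merges feature fluorescence at 667 nm with signal-to-noise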
[8] = probe aNog binding to arrayed compounds – biochemical, biotinylated probe, 635/667 nm fluorescence, primary screen (AID 1115); details: small-molecule microarray, higher = more signal;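 also: probe is biotinylated aNog protein used at 0.15 µg/mL for 1 h at 4 C; z-score combines 667 nm fluorescence of each spot with its signal to noise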
[9] = target: Torsin-1A-interacting protein 1 (Homo sapiens) (UniProt Q5JTV8); experiment: compound microarray binding of lysate hLAP1 – cell lysate, small-molecule microarray, COS7 lysate, 635/667 nm fluorescence, primary screen (AID 1116); details: 635 nm fluorescence, higher = more signal
Sequence of Torsin-1A-interacting protein 1 (Homo sapiens) (Q5JTV8 whole entry, looked up): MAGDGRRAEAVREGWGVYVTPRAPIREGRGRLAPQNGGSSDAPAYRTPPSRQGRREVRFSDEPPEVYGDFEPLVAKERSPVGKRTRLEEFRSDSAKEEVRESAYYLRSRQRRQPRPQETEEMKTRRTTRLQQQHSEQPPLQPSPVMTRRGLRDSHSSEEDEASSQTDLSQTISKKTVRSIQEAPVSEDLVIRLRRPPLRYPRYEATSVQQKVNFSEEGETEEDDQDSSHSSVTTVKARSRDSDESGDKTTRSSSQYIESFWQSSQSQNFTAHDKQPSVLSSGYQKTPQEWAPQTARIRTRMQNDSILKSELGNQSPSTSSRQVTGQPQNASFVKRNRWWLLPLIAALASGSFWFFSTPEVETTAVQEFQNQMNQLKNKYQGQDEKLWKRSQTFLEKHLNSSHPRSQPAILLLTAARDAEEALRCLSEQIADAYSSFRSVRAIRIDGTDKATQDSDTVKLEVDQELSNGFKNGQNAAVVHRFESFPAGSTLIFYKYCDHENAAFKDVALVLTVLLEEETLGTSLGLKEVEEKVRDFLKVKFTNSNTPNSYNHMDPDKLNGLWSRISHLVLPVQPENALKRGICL

[10] = target: Alpha-bungarotoxin (Bungarus multicinctus) (UniProt P60615); experiment: compounds binding labelled alpha-BTX control protein – biochemical, small-molecule microarray, Alexa647 label, 635/667 nm fluorescence, artefact control for SMM control protein annotation, profiling panel (AID 1117); details: alpha-BTX-A647 binding fluorescence, higher = more signal
Sequence of Alpha-bungarotoxin (Bungarus multicinctus) (P60615 whole entry, looked up): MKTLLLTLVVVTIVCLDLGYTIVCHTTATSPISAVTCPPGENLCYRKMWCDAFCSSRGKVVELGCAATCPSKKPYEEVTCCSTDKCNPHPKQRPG

[11] = target: Albumin (Bos taurus) (UniProt P02769); experiment: compounds binding labelled BSA control protein – biochemical, small-molecule microarray, Alexa647 label, 635/667 nm fluorescence, artefact control for SMM control protein annotation, profiling panel (AID 1118); details: BSA-A647 binding, fluorescence 635 nm, higher = more signal;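 also: score merges 667 nm emission intensity and signal-to-noise per printed compound spot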
Sequence of Albumin (Bos taurus) (P02769 whole entry, looked up): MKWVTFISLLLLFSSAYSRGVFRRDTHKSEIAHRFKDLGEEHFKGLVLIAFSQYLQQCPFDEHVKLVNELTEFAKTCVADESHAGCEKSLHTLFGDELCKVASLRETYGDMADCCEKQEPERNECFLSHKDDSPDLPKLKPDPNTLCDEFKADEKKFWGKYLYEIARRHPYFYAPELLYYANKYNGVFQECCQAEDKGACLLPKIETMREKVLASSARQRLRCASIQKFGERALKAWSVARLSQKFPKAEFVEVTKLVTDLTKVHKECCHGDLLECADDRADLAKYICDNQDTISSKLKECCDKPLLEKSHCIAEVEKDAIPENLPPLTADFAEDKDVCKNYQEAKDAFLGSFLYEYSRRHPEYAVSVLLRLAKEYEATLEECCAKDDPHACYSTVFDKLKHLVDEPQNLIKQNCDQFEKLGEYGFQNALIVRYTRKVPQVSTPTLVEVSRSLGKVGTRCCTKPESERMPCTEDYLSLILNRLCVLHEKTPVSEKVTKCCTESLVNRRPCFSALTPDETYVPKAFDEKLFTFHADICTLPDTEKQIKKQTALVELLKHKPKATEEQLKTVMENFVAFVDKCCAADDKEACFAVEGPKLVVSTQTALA

[12] = probe aXIP binding to arrayed compounds – biochemical, NeuroSMM set, 635/667 nm fluorescence, primary screen (AID 1119); details: small-molecule microarray, higher = more signal, called active from +8 up or from −8 down;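 also: probe is the protein aXip251-270 applied at 1 µg/mL to compound-printed slides; binding of probe to printed compounds measured as 667 nm fluorescence plus signal to noise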
[13] = probe aNOTCH3 binding on compound microarray – biochemical, small-molecule microarray, 635/667 nm fluorescence, primary screen (AID 1120); details: higher = more signal;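 also: probe is a biotin-tagged antibody raised against NOTCH3 rather than NOTCH3 protein; score merges spot fluorescence near 667 nm with spot signal to noise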
[14] = probe aNOTCH2 binding on compound microarray – biochemical, small-molecule microarray, 635/667 nm fluorescence, primary screen (AID 1121); details: higher = more signal;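 also: score merges feature fluorescence read at 667 nm with its signal to noise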
[15] = target: Carbonic anhydrase 2 (Homo sapiens) (UniProt P00918); experiment: compounds binding carbonic anhydrase 2 – biochemical, small-molecule microarray, Alexa647-labelled CAII, profiling panel (AID 1122); details: CAII-A647 binding fluorescence, higher = more signal
[16] = COS7 lysate on small-molecule microarray, probe aHis, 635 nm (AID 1123); details: COS7 cell lysate, fluorescence, higher = more signal;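 also: z-score combines 667nm fluorescence intensity with signal-to-noise per printed compound spot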
[17] = probe aLAP1 signal on lysate-treated microarray – cell lysate, small-molecule microarray, COS7 lysate, primary screen (AID 1124); details: probe aLAP1, fluorescence, higher = more signal;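 also: lysate comes from COS7 cells expressing LAP1 and is applied at 0.3 µg/mL; score merges spot fluorescence near 667 nm with signal-to-noise over triplicate slides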
[18] = tested on: Sam68 (KHDRBS1); experiment: compounds binding KHDRBS1 protein – biochemical, small-molecule microarray, 635 nm fluorescence, primary screen (AID 1125); details: higher = more signal;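 also: score merges 667 nm channel intensity with signal to noise over triplicate slides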
[19] = tested on: Chordin-like protein 2 (CHRDL2); experiment: compounds binding chordin-like 2 – biochemical, small-molecule microarray, 635 nm fluorescence, primary screen (AID 1126); details: fluorescence 635 nm, higher = more signal;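 also: printed compound slides probed with Chrdl2 protein at 4 µg/mL for 1 h at 4 C; score merges 667 nm emission intensity with signal to noise over three replicate slides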
[20] = target: Concanavalin-A (Canavalia ensiformis) (UniProt P02866); experiment: compounds binding concanavalin A lectin – biochemical, small-molecule microarray, Alexa647 label, 635 nm, artefact control for SMM control protein annotation, primary screen (AID 1127); details: ConA-A647 binding fluorescence, higher = more signal;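 also: z combines 667 nm emission intensity with signal-to-noise across three replicate slides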
Sequence of Concanavalin-A (Canavalia ensiformis) (P02866 whole entry, looked up): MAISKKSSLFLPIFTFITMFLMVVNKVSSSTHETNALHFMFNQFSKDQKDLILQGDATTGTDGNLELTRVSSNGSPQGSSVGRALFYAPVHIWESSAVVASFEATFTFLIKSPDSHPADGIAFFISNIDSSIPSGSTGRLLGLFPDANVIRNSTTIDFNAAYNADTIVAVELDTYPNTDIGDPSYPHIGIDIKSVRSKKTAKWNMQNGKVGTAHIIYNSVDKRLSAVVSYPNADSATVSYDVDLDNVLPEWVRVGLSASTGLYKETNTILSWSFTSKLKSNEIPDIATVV

Row | Compound | composite z-score [1] | z-score [2] | composite z-score [3] | composite z-score [4] | composite z-score [5] | composite z-score [6] | composite z-score [7] | composite z-score [8] | composite z-score [9] | composite z-score [10] | composite z-score [11] | composite Z-score [12] | composite z-score [13] | composite z-score [14] | composite z-score [15] | composite z-score [16] | composite z-score [17] | composite z-score [18] | composite z-score [19] | composite z-score [20]
1 | COCCOC(=O)N1C(=O)[C@@]2(c3cc(C#CCCO)ccc31)[C@H](c1ccccc1OCCO)N1[C@H](c3ccccc3)[C@H](c3ccccc3)OC(=O)[C@H]1[C@@H]2C(=O)N1CCN(c2ncccn2)CC1 | 1.43 | -1.92 | 1.15 | 1.33 | 0.569 | 0.203 | 0.141 | 0.435 | 1.16 | 0.994 | 0.602 | 0.341 (inactive) | 0.413 | 0.123 | 0.539 | 2.02 | 0.505 | 1.12 | 0.52 | 1.15
2 | CN1C(=O)C2C=CC(C(O)c3ccccn3)N(Nc3ccccc3)C2C1=O (stereo not given) | 0.409 | 0.0435 | 0.129 | -0.163 | -0.408 | -0.0647 | 0.318 | 0.266 | 0.353 | 0.476 | -0.0756 | 0.0956 (inactive) | 0.0711 | -0.14 | 0.727 | 0.446 | 0.456 | 0.656 | 0.288 | 0.37
3 | O=C(OCCF)C1=CCC(c2cccc(Cl)c2)O1 (stereo not given) | 0.628 | -0.0162 | 0.15 | 0.0307 | 0.164 | -0.169 | -0.0769 | -0.0784 | 1.53 | 0.775 | 0.374 | 0.13 (inactive) | -0.191 | -0.199 | 0.593 | 0.751 | 0.142 | 0.748 | -0.165 | 0.532
4 | O=C1O[C@@H](c2ccccc2)[C@@H](c2ccccc2)N2[C@@H](c3ccc(OCCO)cc3)[C@]3(C(=O)Nc4ccccc43)[C@@H](C(=O)Nc3nc4ccccc4s3)[C@H]12 | 1.44 | -2.66 | 1.05 | 1.67 | 0.241 | 0.105 | 0.171 | 1.27 | 1.5 | 1.78 | 0.915 | 0.755 (inactive) | 0.372 | -0.0028 | 0.593 | 2.45 | 0.262 | 1.3 | 0.477 | 1.11
5 | O=C1C2C=CC(C(O)c3ccc(-c4ccccc4)s3)N(n3cnnc3)C2C(=O)N1Cc1ccccc1 (stereo not given) | 0.423 | -0.602 | -0.253 | -0.164 | -0.377 | -0.096 | 0.0062 | 0.141 | 0.585 | 0.399 | -0.314 | -0.34 (inactive) | 0.0519 | -0.0467 | 0.465 | 0.942 | 0.253 | 0.145 | -0.42 | 0.615
6 | O=C(CCN1CCOCC1)c1cccc(O)c1 | 0.591 | -3.35 | 1.47 | -0.396 | -1.21 | -0.0372 | -0.123 | -0.158 | 0.0422 | 1.4 | 0.379 | 0.989 (inactive) | 0.324 | 0.0292 | 0.634 | 0.973 | 0.629 | 0.922 | 1.48 | 0.767
7 | COc1cc2c(cc1O)C(C)N(Cc1cccc(OC(F)(F)F)c1)CC2 (stereo not given) | 1.37 | -0.815 | -0.442 | 0.854 | 0.938 | -0.0445 | 0.0326 | 0.582 | 1.67 | 0.514 | 0.986 | 0.414 (inactive) | -0.0204 | -0.0839 | 0.662 | 2.23 | 0.572 | 0.851 | -0.236 | 0.446
8 | CCCC[C@@H]1C[C@H]1[C@@H](NC(=O)c1ccc(-c2ccccc2)cc1)c1ccc(-c2ccccc2)cc1 | 0.511 | -0.787 | 0.848 | 0.212 | -0.836 | -0.0459 | 1.37 | -0.435 | 0.285 | 0.364 | -0.0732 | -0.254 (inactive) | -0.0072 | -0.0795 | 0.0853 | 0.468 | -0.113 | 0.287 | 1.42 | -0.142
9 | COCCCNC(=O)[C@@]1(c2ccc([N+](=O)[O-])cc2)CC(=O)N(CC23CC4CC(CC(C4)C2)C3)[C@@H]1c1ccc(CO)cc1 | 1.37 | -2.47 | 1.13 | -0.121 | -0.548 | -0.109 | -0.0119 | -0.761 | 0.422 | 0.572 | 0.197 | 0.324 (inactive) | 0.204 | -0.117 | 0.43 | 0.726 | 0.375 | 1.28 | 0.556 | 1.08
10 | COCCOC(=O)N1C(=O)[C@@]2(c3cc(C#CCCO)ccc31)[C@H](C(=O)NC[C@H](O)c1ccccc1)[C@H]1C(=O)O[C@H](c3ccccc3)[C@H](c3ccccc3)N1[C@@H]2c1ccc(O)cc1 | 0.727 | -0.485 | -0.186 | 0.302 | 0.262 | -0.0519 | -0.416 | -0.0784 | 1.11 | 0.476 | 0.508 | -0.302 (inactive) | -0.0362 | -0.115 | 0.568 | 0.813 | 0.16 | 0.053 | -0.496 | 1.09
11 | CCCCC(O)C1C=CC2C(=O)N(C3CCCCC3)C(=O)C2N1Nc1ccc(OC)cc1 (stereo not given) | 1.4 | -0.385 | 0.0786 | 1.05 | 0.304 | -0.0405 | 0.13 | 0.712 | 0.624 | 0.914 | 0.739 | 0.258 (inactive) | 0.11 | -0.0894 | 0.511 | 1.53 | 0.56 | 1.19 | -0.135 | 0.8

Source: PubChem BioAssay
